“And” between values parts separate entries of the source, which are not always exact repeats. Identical values can stand only once. About 83,000 compounds went through this panel and 20% of them were active in at least one assay; those are over-represented in the sample as a whole.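 Compound tested at a single concentration for 48 hours in 96-well plates; a percent growth value below 10 was scored as active.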 The source made the active and inactive calls.
How the values were obtained:
Experiment in all cases: NCI-60 one-dose screen, 48 h (100 = growth as untreated, 0 = no growth, -100 = all killed)
[1] = system: NCI-H23 lung
[2] = system: NCI-H322M lung
[3] = system: HOP-62 NSCLC
[4] = system: NCI-H460 lung
[5] = system: HOP-92 NSCLC
[6] = system: NCI-H522 lung
[7] = system: A549/ATCC NSCLC
[8] = system: 786-0 renal
[9] = system: COLO 205 colon
[10] = system: DU-145 prostate
[11] = system: K-562 leukemia
[12] = system: MALME-3M melanoma
[13] = system: RXF 393 renal
[14] = system: SF-268 CNS
[15] = system: SF-295 CNS
[16] = system: SF-539 CNS
[17] = system: UACC-257 melanoma
[18] = system: M14 melanoma
[19] = system: HCT-15 colon
[20] = system: MDA-MB-231 breast

Measured: growth

Nc1ccc2cc(Br)c3ccccc3c2c1
inactive: [1]; 10 µM 69.5% | [2]; 10 µM 64.7% | [3]; 10 µM 80.9% | [4]; 10 µM 54.1% | [5]; 10 µM 75.3% | [6]; 10 µM 86.9% | [7]; 10 µM 63% | [8]; 10 µM 54.8% | [9]; 10 µM 115% | [10]; 10 µM 61.8% | [11]; 10 µM 31.7% | [12]; 10 µM 97.8% | [14]; 10 µM 68.9% | [15]; 10 µM 21% | [16]; 10 µM 47.9% | [17]; 10 µM 90.1% | [18]; 10 µM 78.5% | [19]; 10 µM 33.2%
active: [13]; 10 µM 4.19%

O=C(/C(=C/c1ccccc1)CBr)c1ccccc1
inactive: [1]; 10 µM 73.1% | [2]; 10 µM 90.4% | [3]; 10 µM 109% | [4]; 10 µM 86.4% | [5]; 10 µM 86.3% | [6]; 10 µM 55.8% | [7]; 10 µM 90.1% | [8]; 10 µM 94.5% | [9]; 10 µM 92.6% | [10]; 10 µM 87.6% | [12]; 10 µM 77.5% | [20]; 10 µM 58.3% | [13]; 10 µM 71.7% | [14]; 10 µM 84.4% | [15]; 10 µM 95.1% | [16]; 10 µM 82.7% | [17]; 10 µM 73.9% | [18]; 10 µM 65.8% | [19]; 10 µM 47%
active: [11]; 10 µM 9.75%

O=c1[nH]cc(F)c(=O)[nH]1
inactive: [1]; 10 µM 55% and 55.2% | [1]; 25 µM 39% | [1]; 50 µM 41.6% | [2]; 10 µM 62.5% and 58.5% | [2]; 25 µM 59.5% | [2]; 50 µM 48.6% | [3]; 10 µM 46.6% and 82.3% | [3]; 25 µM 47.8% | [3]; 50 µM 42.4% | [4]; 10 µM 16% and 20% | [4]; 25 µM 13% | [4]; 50 µM 13.9% | [5]; 10 µM 87.3% and 49.3% | [5]; 25 µM 50.6% | [5]; 50 µM 75.7% | [6]; 10 µM 62.1% and 62.2% | [6]; 25 µM 58% | [7]; 25 µM 34.2% | [7]; 50 µM 31.2% | [8]; 10 µM 64.2% and 62.2% | [8]; 25 µM 48.7% | [8]; 50 µM 59% | [9]; 10 µM 51.4% and 39.4% | [9]; 25 µM 40.2% | [9]; 50 µM 33.5% | [10]; 10 µM 57.4% and 65.3% | [10]; 25 µM 35.5% | [10]; 50 µM 20.5% | [11]; 10 µM 64.6% and 69.4% | [11]; 25 µM 42.3% | [11]; 50 µM 41.5% | [12]; 10 µM 53.1% and 69.9% | [12]; 25 µM 58.2% | [12]; 50 µM 53.7% | [20]; 10 µM 96.2% and 84.6% | [20]; 25 µM 78.1% | [20]; 50 µM 77.2% | [13]; 10 µM 63.4% and 10.7% | [13]; 25 µM 34.3% | [13]; 50 µM 54.4% | [14]; 10 µM 81.3% and 91.9% | [14]; 25 µM 59% | [14]; 50 µM 47.7% | [15]; 10 µM 77% and 100% | [15]; 25 µM 69.1% | [15]; 50 µM 90.5% | [16]; 50 µM 22.8% | [17]; 10 µM 73.1% and 22.6% | [17]; 25 µM 19.5% | [17]; 50 µM 53.5% | [18]; 10 µM 64% and 28.9% | [18]; 50 µM 42.4% | [19]; 10 µM 48.1% and 51.4% | [19]; 25 µM 26.5% | [19]; 50 µM 37.8%
active: [7]; 10 µM -11.5% | [16]; 10 µM -0.0094% and -4.58% | [16]; 25 µM -19.6%

CN1CCN(c2ccc3nc(-c4ccc5nc(-c6ccc(O)cc6)[nH]c5c4)[nH]c3c2)CC1
inactive: [1]; 10 µM 74% | [2]; 10 µM 106% | [3]; 10 µM 95.8% | [4]; 10 µM 107% | [5]; 10 µM 42.1% | [6]; 10 µM 47% | [7]; 10 µM 62.1% | [8]; 10 µM 87.2% | [9]; 10 µM 72% | [10]; 10 µM 84.5% | [11]; 10 µM 50.2% | [12]; 10 µM 37.9% | [20]; 10 µM 121% | [13]; 10 µM 37.3% | [14]; 10 µM 82.9% | [15]; 10 µM 96.3% | [16]; 10 µM 77% | [17]; 10 µM 113% | [19]; 10 µM 94.3%

— PubChem BioAssay (NCI)
